# Screening results as filed in PubChem.
# DAX1 inh: inhibitors of DAX1 repression of SF-1 activated StAR promoter; HEK293T StAR-luciferase reporter, SF-1/DAX-1 repression relief; inhibition, % at 6.8 µM; actives 1.1% (n = 370,000); AID 652010;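 active = inhibition above the mean over all tested compounds plus 3 SD, cut at about 3.6% in these data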;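 also: 0% = DAX-1 cells with DMSO and 100% = cells lacking DAX-1 with DMSO; higher inhibition means more luminescence from relief of DAX-1 repression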
# ssDAF-12 act: activates DAF-12 receptor from parasite S. stercoralis; HEK293 ssDAF-12/GRIP1 lit1-tk-luc reporter, luminescence; % of 3 µM dafachronic acid response; activation, % at 6.8 µM; actives 1% (n = 370,000); AID 652126;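 active = activation above the mean over all tested compounds plus 3 SD, cut at about 0.9% in these data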;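 also: 0% = DMSO-only wells and 100% = 3 µM delta7-dafachronic acid wells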
# hgDAF12 agonist: hgDAF-12 agonism, primary luciferase screen. HEK293 GAL4-hgDAF12 UAS-luciferase reporter, agonist luminescence; normalized to butyrate control. activation, % at 6.8 µM. actives 1.8% (n = 370,000);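 active = activation above a cutoff set at the mean of all screened compounds plus 3 SD, cut at about 10% in these data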;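 also: 0% = DMSO wells and 100% = sodium butyrate wells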
# Wnt act: Wnt/beta-catenin pathway activation; Wnt/beta-catenin reporter cell assay, activator, plate reader; activation, % at 9.35 µM; actives 1.2% (n = 300,000); AID 743398; in the data active = activation above about 30%, passing the limit was not always enough; inconclusive = no clear call, values can overlap the other calls;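 also: 0% = neutral control wells and 100% = positive control wells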
# hcDAF12 agonist: activates DAF-12 receptor from parasite H. contortus; HEK293 hcDAF-12 lit1-tk-luc reporter, luminescence; 0% DMSO, 100% Δ7-dafachronic acid; activation, % at 6.8 µM; actives 1.4% (n = 370,000); AID 652067;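 active = activation above the mean of all tested compounds plus 3 SD, cut at about 5.5% in these data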;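 also: 100% = response to 3 µM Δ7-dafachronic acid high control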
# esBAF inh: SWI/SNF esBAF complex inhibition; mouse ES cells, Bmi1-luciferase knock-in reporter, 24 h; 100% = twice the neutral-well signal; reporter increase, % at 12.5 µM; actives 2% (n = 350,000); AID 602393; in the data active = activation above about 40%; inconclusive = no clear call, values can overlap the other calls;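 also: 0% = median of the plate's neutral control wells and 100% = double that signal; a rise in the Bmi1 reporter signal indicates esBAF inhibition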
# DAX1 inh confirm: NR0B1 (human) inhibition, confirmation. HEK293T StAR-promoter luciferase reporter, SF-1/DAX-1 repression. AID 652134. shares compounds with DAX1 inh. inhibition, % at 6.8 µM. actives 87% (n = 2,400);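 active = inhibition above the average of every tested compound plus 3 SD, cut at about 3.8% in these data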;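 also: 0% = DAX-1 cells with DMSO and 100% = no DAX-1 control cells with DMSO; active compounds raise luminescence by relieving repression of the StAR reporter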
# SF1 AF2mut Luc: nonselective inhibitor or artifact in SF-1 mutant DAX1 counter-screen. shares compounds with DAX1 inh. AID 652136. inhibition, % at 6.8 µM. actives 78% (n = 2,400). HEK293 StAR-luciferase, SF-1 AF2 mutant, luminescence;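 active = inhibition above the mean of all tested compounds plus 3 SD, cut at about 3% in these data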;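 also: 0% = DAX-1 transfected cells with DMSO and 100% = cells without DAX-1 with DMSO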
# LXR ag: counter-screen for hcDAF-12 agonists: agonists of human LXR-beta. shares compounds with hcDAF12 agonist. AID 743027. activation, % at 6.8 µM. 3,400 tested, under 10 active. HEK293 Gal4-LXR tk-luc reporter, luminescence, 24 h; normalized: DMSO 0%, positive control 100%;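 active = mean percent activation of the reporter above a cutoff set as the average over tested compounds plus their standard deviation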
# Target sequence (P55055 whole entry, looked up, the tested form may be a part): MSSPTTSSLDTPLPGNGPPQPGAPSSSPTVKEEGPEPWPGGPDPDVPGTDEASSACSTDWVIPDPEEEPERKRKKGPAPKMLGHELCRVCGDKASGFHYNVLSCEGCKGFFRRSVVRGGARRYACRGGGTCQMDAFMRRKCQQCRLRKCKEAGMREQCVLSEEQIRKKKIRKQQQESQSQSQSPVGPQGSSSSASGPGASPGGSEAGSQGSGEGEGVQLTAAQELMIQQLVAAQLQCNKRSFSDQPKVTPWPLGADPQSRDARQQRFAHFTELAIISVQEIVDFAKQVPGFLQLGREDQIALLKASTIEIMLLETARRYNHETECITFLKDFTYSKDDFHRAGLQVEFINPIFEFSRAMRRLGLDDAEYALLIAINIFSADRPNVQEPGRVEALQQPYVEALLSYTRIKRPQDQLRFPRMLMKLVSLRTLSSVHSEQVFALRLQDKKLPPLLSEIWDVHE
# hcDAF12 conf: hcDAF-12 agonism, confirmation assay; shares compounds with hcDAF12 agonist; HEK293 hcDAF-12 lit1-tk-luc reporter, luminescence; % of Δ7-dafachronic acid response; activation, % at 6.8 µM; actives 61% (n = 3,400); AID 743032;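 active = mean activation across triplicate tests above the threshold derived from the earlier primary screen, cut at about 5.5% in these data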;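 also: 0% = DMSO only wells and 100% = 3 µM Δ7-dafachronic acid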
# hgDAF12 ag: confirmation of H. glycines DAF-12 agonists; actives 80% (n = 3,300); HEK293 GAL4-hgDAF12 luciferase reporter, agonist mode; percent of butyrate response; shares compounds with hgDAF12 agonist; activation, % at 6.8 µM;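 active = mean activation over triplicate wells above the hit cutoff derived from the earlier primary screen, cut at about 11% in these data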;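 also: 0% = DMSO low control and 100% = 2 mM sodium butyrate high control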
# LXR ag 2: LXR-beta agonism as DAF-12 counter-screen | AID 743051 | shares compounds with hgDAF12 agonist | 3,300 tested, under 10 active | activation, % at 6.8 µM | HEK293 Gal4-LXR luciferase reporter, 24 h;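 active = mean activation of the triplicate above a set limit carried over from the primary screen, none filed active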
# Active calls of the source: *; ? = inconclusive; . = no result given. Compounds with a hit are over-represented: about 4.2% of the library has one in this group of screens.
SMILES,DAX1 inh,ssDAF-12 act,hgDAF12 agonist,Wnt act,hcDAF12 agonist,esBAF inh,DAX1 inh confirm,SF1 AF2mut Luc,hgDAF12 ag,LXR ag 2,others
Cc1ccc(O)c(C(=O)CC(=O)c2ccccc2Cl)c1,5.0*,0,22*,9,3,.,0,2,5,0,
COc1ccc(NC(=O)CSc2nc(N)c(C#N)cc2C#N)cc1,-2,-2,0,0,0,.,.,.,.,.,
CC(=O)NC(NC(=S)Nc1ccc(S(N)(=O)=O)cc1)C(Cl)(Cl)Cl (stereo unspecified),0,-1,0,-7,-2,4,.,.,.,.,
C[C@@H]1CN([C@@H](C)CO)C(=O)Cc2cc(NC(=O)CCC(F)(F)F)ccc2O[C@H]1CN(C)Cc1ccc(C(F)(F)F)cc1,.,.,.,.,.,4,.,.,.,.,
O=C(/C(C=Nc1ccc(Br)cc1)=C(/O)c1ccco1)C(F)(F)F,5.3*,0,19*,?,5,.,17*,-3,16*,1,
CCC(=O)Nc1cc(-c2cc3ccccc3oc2=O)ccc1OC,5.0*,-1,14*,13,1,.,9.3*,6.0*,15*,1,
CCCCOc1ccc(-c2cnc3ccccc3n2)cc1,6.8*,0,23*,.,9.0*,.,14*,3.5*,13*,1,LXR ag=2;hcDAF12 conf=6.4*
COc1ccc(/C=C(\C#N)C(=O)OCC(=O)Nc2ccc(-c3nc4ccc(C)cc4s3)cc2)cc1,8.3*,2.7*,21*,13,8.4*,-67,6.7*,3.2*,21*,1,LXR ag=2;hcDAF12 conf=10*
CN(C)c1ccc(/C=N/NC(=O)c2cc(=O)[nH]c3ccccc23)cc1,0,-2,1,-4,-2,-7,.,.,.,.,
COc1cccc(C(=O)Nc2ccc3c(C)cc(=O)oc3c2)c1,17*,1.0*,13*,33*,6.1*,34,14*,10*,21*,1,
CCCC#Cc1ccc2c(c1)O[C@@H](CN(C)C(=O)COC)[C@@H](C)CN([C@H](C)CO)S2(=O)=O,.,.,.,.,.,-4,.,.,.,.,
COc1ccc(-c2cc(-c3ccccc3)n[nH]2)c(O)c1,5.5*,0,16*,14,4,83*,6.3*,5.5*,16*,1,
CCN(CCn1cccn1)C(=O)CCc1nnc(-c2ccc3c(c2)OCO3)o1,0,-2,4,8,-1,.,.,.,.,.,
N/C(=N\OC(=O)c1cc(-c2ccccc2)nc2ccccc12)c1cccnc1,0,-1,4,-1,1,.,.,.,.,.,
Cn1c(C(C#N)C(=O)Cc2cccc3ccccc23)nc2ccccc21 (stereo unspecified),1,-1,1,.,0,7,.,.,.,.,
O=C(Nc1ccccc1)c1ccc(-c2ccccc2)s1,5.4*,1,14*,5,2,.,12*,8.5*,17*,0,
NC(=O)c1ccccc1N/C=C/C(=O)c1ccc(Cl)cc1Cl,6.3*,0,16*,.,8.1*,-11,17*,7.6*,17*,1,LXR ag=1;hcDAF12 conf=8.2*
Cc1ccnc(NC(=O)c2oc3ccccc3c2C)c1,11*,3.0*,22*,-5,20*,-12,9.2*,3.7*,20*,1,LXR ag=2;hcDAF12 conf=15*
C[C@@H]1CN([C@H](C)CO)C(=O)CCCn2cc(nn2)CO[C@@H]1CN(C)S(=O)(=O)c1ccc(-c2ccccc2)cc1,.,.,.,.,.,-7,.,.,.,.,
C[C@@H]1CCCCO[C@H](CN(C)C(=O)C2CCCCC2)[C@H](C)CN([C@H](C)CO)C(=O)c2cc(N(C)C)ccc2O1,.,.,.,.,.,3,.,.,.,.,
C[C@@H]1CN([C@@H](C)CO)C(=O)c2cc(NC(=O)Nc3ccccc3)ccc2O[C@@H](C)CCCCO[C@H]1CN(C)C(=O)c1ccccc1,.,.,.,.,.,-3,.,.,.,.,
O=C(Nc1sc2c(c1C(=O)O)CCCCC2)c1ccccc1,-1,-1,0,10,5,.,.,.,.,.,
O=C(Nc1ccc2c(c1)[C@@H]1C[C@H](CC(=O)N3CCc4ccccc4C3)O[C@@H](CO)[C@@H]1O2)C1CCOCC1,.,.,.,.,.,0,.,.,.,.,
O=C(NN=Cc1ccc(Cl)cc1Cl)c1ccccc1,5.5*,1,17*,24,3,.,11*,5.8*,16*,1,
O=C(CCc1nnc(CCCc2ccccc2)o1)NCCN1CCOC1=O,1,-1,-1,-1,0,.,.,.,.,.,
SMILES,DAX1 inh,ssDAF-12 act,hgDAF12 agonist,Wnt act,hcDAF12 agonist,esBAF inh,DAX1 inh confirm,SF1 AF2mut Luc,hgDAF12 ag,LXR ag 2,others
O=C(/C=C/Nc1ccc(F)cc1)c1ccco1,3,-1,7,.,4,25,.,.,.,.,
O=c1[nH]c(=O)n(C2CC(O)C(CO)O2)cc1Br (stereo unspecified),11*,-1,15*,11,6.2*,.,18*,6.8*,20*,0,
CC(=NNC(=O)c1ccncc1)c1ccccc1Cl,0,-1,2,-1,0,-4,.,.,.,.,
COc1ccc(-c2cc(C)nc3c(-c4ccccc4)cnn23)cc1,12*,0,14*,6,5,.,15*,7.8*,9,1,
Cc1cccc(C)c1NC(=O)CSc1nc2[nH]c(=O)cc(O)c2s1,1,-1,-2,3,0,4,.,.,.,.,
C(=N\NC1=Nc2cccc3cccc1c23)/c1ccccc1,6.6*,4.5*,23*,.,18*,.,13*,9.5*,27*,1,LXR ag=2;hcDAF12 conf=21*
CC(=O)Nc1ccc2c(c1)nc(CCN1CCC(C)CC1)n2C,0,-1,-4,-4,-2,-12,.,.,.,.,
CCC(CO)Nc1ncnc2c1cnn2-c1ccc(OC)cc1 (stereo unspecified),5.1*,0,16*,-2,3,7,8.4*,4.4*,9,1,
